Screening results deposited in PubChem BioAssay by several laboratories.
NALP3 yeast inh = blocks the NALP3 inflammasome reconstituted in yeast; Yeast reconstituted NLRP3/ASC/caspase-1, beta-gal luminescence, 24 h; inhibition, % at 10 µM; 0.39% of 330,000 active; AID 2825;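 active = inhibition of 50% or more; inactive = inhibition below 50%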;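 also: plate controls were induced DMSO wells for no effect and uninduced yeast grown without galactose for full effect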
Efflux pump mplx = inhibitors of Candida antifungal efflux pumps expressed in yeast. S. cerevisiae Candida pump triplex, Nile Red efflux. inhibition, % at 10 µM. 0.44% of 330,000 active. AID 485275;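 active = plate passing quality check with inhibition over a set limit, or well fluorescence over plate mean plus 4 SD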;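 also: Nile Red retained in pooled yeast measured as flow cytometry median fluorescence; 0% = buffer negative control and 100% = Enniatin B positive control; higher means more Nile Red kept so more efflux inhibition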
NALP1 yeast inh = blocks the NALP1 inflammasome reconstituted in yeast. S. cerevisiae NALP1/ASC/caspase-1 growth, X-gal OD620, 72 h. inhibition, % at 10 µM. 0.61% of 280,000 active. AID 2071; in the data active = inhibition mostly above about 24%, no sharp cut-off; inactive = mostly below about 32%
PolyA inhibitor = yeast polyadenylation inhibition; activity score, % at 12 µM; AID 1875; 0.02% of 300,000 active; S. cerevisiae SKY197-pL101 polyadenylation reporter, beta-gal luminescence; efflux-impaired pdr1/pdr3 knockout yeast; score 100 = 6 SD above DMSO;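 active = lowest replicate activity score at least 50, where 100 means six control SD above control mean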;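 also: yeast exposed to compound for 9 h at 30 °C; higher score means more reporter readthrough which indicates perturbed polyadenylation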
HDAC3 inhib = inhibitors of human histone deacetylase 3; O15379; recombinant HDAC3, fluorogenic peptide/trypsin coupled, fluorescence; inhibition, % at 8.3 µM; 0.15% of 320,000 active; in the data active = inhibition above about 26%, passing the limit was not always enough
GASC-1 inh = blocks human GASC-1 demethylase activity; GST-JMJD2C(1-420) H3K9me3 demethylation, DELFIA europium; inhibition, % at 2.35 µM; AID 2099; Q9H3R0; 0.069% of 330,000 active;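 active = more than half of a compound's replicate wells show inhibition beyond 50%, single wells judged on their own value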;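 also: signal counts dimethyl H3K9 product captured on neutravidin plate; 0% = median of DMSO wells and 100% = 0.3 times that DMSO median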
Target sequence (Q9H3R0 1-420 limits assumed): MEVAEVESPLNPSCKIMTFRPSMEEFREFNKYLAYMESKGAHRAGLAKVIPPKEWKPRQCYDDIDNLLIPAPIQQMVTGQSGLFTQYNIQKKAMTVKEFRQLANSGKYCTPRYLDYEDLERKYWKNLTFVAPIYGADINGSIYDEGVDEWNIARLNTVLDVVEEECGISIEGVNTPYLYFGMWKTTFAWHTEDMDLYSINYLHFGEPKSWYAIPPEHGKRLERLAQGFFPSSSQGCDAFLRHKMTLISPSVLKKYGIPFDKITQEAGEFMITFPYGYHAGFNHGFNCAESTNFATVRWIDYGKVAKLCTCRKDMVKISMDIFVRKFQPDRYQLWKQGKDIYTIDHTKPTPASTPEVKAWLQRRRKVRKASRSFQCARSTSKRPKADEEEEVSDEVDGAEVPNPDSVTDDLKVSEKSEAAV
Cmpd fluor yeast = compound fluorescence in yeast efflux pump counter-screen; 4% of 1,700 active; fluorescence ratio to DMSO, % at 10 µM; shares compounds with Efflux pump mplx; S. cerevisiae AD/pABC3, flow cytometry;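 active = fluorescence ratio to DMSO above its plate's cutoff, the plate mean ratio plus 5 SD, cut at about 210% in these data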;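 also: unstained yeast with no Nile Red so the signal is compound autofluorescence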
Mdr1 pump inh = blocks the Candida albicans Mdr1 efflux pump in yeast. shares compounds with Efflux pump mplx. S. cerevisiae AD/CaMDR1, Nile Red efflux, flow cytometry. inhibition, % at 10 µM. 1% of 1,700 active. AID 588518; in the data active = inhibition above about 26%;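 also: 0% = DMSO vehicle and 100% = reference inhibitor; higher means more Nile Red retained so more efflux inhibition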
Cdr2 pump inh = Candida Cdr2 efflux pump inhibition | shares compounds with Efflux pump mplx | S. cerevisiae AD/CaCDR2, Nile Red retention, flow cytometry | Nile Red retention ratio vs DMSO, % at 10 µM | 4% of 1,700 active; in the data active = Nile Red retention ratio vs DMSO above about 190%;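 also: higher ratio means more blocking of Cdr2 efflux of the dye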
Cdr1 pump inh = inhibitors of Candida albicans Cdr1 efflux pump; shares compounds with Efflux pump mplx; S. cerevisiae AD/CaCDR1, Nile Red efflux, flow cytometry; inhibition, % at 10 µM; 1% of 1,700 active; AID 588522;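 active = inhibition above the screen-wide mean plus twice its standard deviation, cut at about 32% in these data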
* = called active by the depositor; u = inconclusive; x = no result shown. This is a sample that favours compounds with a hit; in the whole collection about 1.5% have one here.

SMILES | NALP3 yeast inh | Efflux pump mplx | NALP1 yeast inh | PolyA inhibitor | HDAC3 inhib | GASC-1 inh | Cmpd fluor yeast | Mdr1 pump inh | Cdr2 pump inh | Cdr1 pump inh
CC(=O)N1N=C(c2ccc(C(C)(C)C)cc2)OC1(C)C | 4 | 0 | 31 | 9 | 1 | 1 | x | x | x | x
COc1cccc(N2CCN(CC(=O)Nc3ccc(S(=O)(=O)N4CCCCCC4)cc3)CC2)c1 | -1 | 0 | x | x | u | 0 | x | x | x | x
Cc1nc(SCC(=O)NC2CCS(=O)(=O)C2)c2c(C)c(C)sc2n1 (centres undefined) | 4 | 0 | x | x | x | x | x | x | x | x
COc1cc(NC(=O)c2ccccc2)c(OC)cc1NC(=O)CN1C(=O)NC2(CCCCC2)C1=O | 6 | 0 | x | x | 3 | x | x | x | x | x
COc1cc(C(=O)N2CCN(c3cc(Cl)ccc3Cl)CC2)cc(OC)c1OC | -4 | 0.6* | 28 | 4 | -3 | 4 | 101 | 0 | 91 | 0
O=C(N/N=C/c1cccc(F)c1)c1ccc(Cl)cc1 | 29 | 0 | 10 | 14 | 3 | -6 | x | x | x | x
O=C(NC(=S)N1CCN(Cc2ccc3c(c2)OCO3)CC1)c1ccc(Cl)cc1 | 33 | 28* | 28 | -6 | 4 | -6 | 103 | 0 | 110 | 0
COc1ccc(C(=O)OCC(=O)NC2CCCC2)c(OC)c1 | 7 | 0 | 14 | 17 | -2 | 4 | x | x | x | x
O=C(NCCCN1CCOCC1)C(=O)N/N=C/c1ccccc1O | 3 | 0.8* | -18 | 5 | -1 | 10 | 111 | 0 | 101 | 0
CCCc1nnc(-c2cc(OC)c(OC)c(OC)c2)o1 | 9 | 1.9* | 26 | -17 | -1 | 7 | 105 | 0 | 106 | 0
CCOc1ccc(Oc2c(/C=N/NC(N)=O)c(C)nn2-c2ccccc2)cc1 | 3 | 0 | 18 | 7 | 6 | 4 | x | x | x | x
CC(C)(CNC(=O)/C=C/c1ccc(F)cc1)CNC(=O)/C=C/c1ccc(F)cc1 | 6 | 13* | 28 | u | 7 | 2 | 106 | 0 | 103 | 0
CCOc1cc(/C=C2\SC(=S)N(NS(=O)(=O)c3ccc(C)cc3)C2=O)ccc1O | -11 | 0 | x | -3 | 3 | 1 | x | x | x | x
N#Cc1ccc(OCC(=O)N2CCN(c3ccc(C(F)(F)F)cn3)CC2)cc1 | 16 | 0.8* | x | x | 3 | 4 | 109 | 0 | 108 | 0
CCOC(=O)c1cc2sccc2n1CC(=O)c1ccc2c(c1)OCCO2 | 16 | 0.5* | 7 | -8 | 5 | 2 | 102 | 0 | 95 | 0
Cc1cccc(N2CCN(C(=O)c3ccc(NS(=O)(=O)c4c(C)noc4C)cc3)CC2)c1C | 7 | 0.5* | 32 | -5 | 7 | -20 | 97 | 0 | 110 | 0
CC(C)(C)NC(=O)C(=O)NNC(=O)COc1ccccc1 | -3 | 28* | 21 | -11 | -4 | -20 | 100 | 0 | 106 | 0
O=C(NCCOC(=O)c1ccccc1)c1ccccc1 | 11 | 0 | x | x | -5 | -1 | x | x | x | x
CCOc1ccc(S(=O)(=O)N(CC(=O)NCC2CCCO2)c2ccc(F)cc2)cc1 (centres undefined) | 6 | -1 | 6 | 11 | -2 | -26 | x | x | x | x
O=C(Cn1nc(-c2ccc(F)cc2)ccc1=O)Nc1ccc(C(=O)NC2CC2)cc1 | -9 | 0.4* | -8 | -17 | -5 | 0 | 81 | 0 | 89 | 0
Cc1ccc(CNC(=O)c2cc(Cl)cc(Cl)c2)n1C | 18 | 0 | 11 | -9 | -5 | -5 | x | x | x | x
COc1cccc(NC(=S)N2CCN(c3ccccn3)CC2)c1 | -6 | 16* | 23 | 12 | -1 | 0 | 100 | 0 | 107 | 0
Cc1cc(C)nc(N/C(=N\S(=O)(=O)Cc2ccccc2)Nc2ccccc2Br)n1 | -11 | 13* | 25 | 10 | -3 | 1 | 108 | 0 | 106 | 0
Cc1ccc(/C=c2\sc3nc(-c4cccs4)nn3c2=O)o1 | 16 | 0.5* | 32 | 1 | 8 | 13 | 110 | 0 | 89 | 0
CCn1c(SCC(=O)Nc2cccc(C)c2)nc2nc3c(cc2c1=O)COC(C)(C)C3 | 24 | 0 | -4 | 2 | 10 | -5 | x | x | x | x
SMILES | NALP3 yeast inh | Efflux pump mplx | NALP1 yeast inh | PolyA inhibitor | HDAC3 inhib | GASC-1 inh | Cmpd fluor yeast | Mdr1 pump inh | Cdr2 pump inh | Cdr1 pump inh
COc1ccc(CC(=O)O/N=C(\N)c2ccccc2)cc1OC | 16 | 0 | 15 | 14 | -7 | -2 | 108 | 0 | 97 | 0
COCCN(Cc1nc2ccccc2c(=O)[nH]1)C(=O)COc1cccc(C(C)=O)c1 | 10 | 0 | x | x | 5 | 1 | x | x | x | x
Fc1cccc(F)c1/C=C/c1ccc2ccccc2n1 | 8 | 0 | 18 | -29 | -4 | -3 | x | x | x | x
CCSc1cc(N2CCOCC2)nc(-c2ccccc2)n1 | 16 | 0 | 37 | -16 | 3 | 25 | 103 | 0 | 97 | 0
Cc1ccc(C(=O)CSc2nc(N)cc(=O)[nH]2)cc1C | 18 | 0 | 11 | -9 | 5 | 12 | x | x | x | x
CCC(C)c1ccccc1OCC(=O)NN1C(=O)c2ccccc2C1=O (centres undefined) | 18 | 0 | 16 | -3 | 4 | -9 | x | x | x | x
COc1ccc(N2CCN(Cc3nc4c(c(=O)[nH]c(=O)n4C)n3CCCc3ccccc3)CC2)cc1 | 10 | 14* | -3 | 7 | -9 | -46 | 108 | 0 | 114 | 0
COCCN(C(=O)COC(=O)C1(c2ccccc2)CC1)c1c(N)n(CC(C)C)c(=O)[nH]c1=O | 5 | 0 | x | -13 | -2 | 4 | x | x | x | x
Cc1ccc2nc(/C(C#N)=C/c3ccc(O)c(O)c3)[nH]c2c1 | 22 | 3.4* | x | -12 | 2 | -1 | 118 | 0 | 141 | 1
C[C@H](CO)N1C[C@H](C)[C@@H](CN(C)S(=O)(=O)c2ccccc2)Oc2ccc(NC(=O)C3CC3)cc2C1=O | 9 | 0 | x | x | -1 | 6 | x | x | x | x
Oc1c(Br)cc(Br)cc1/C=N/c1nc2c(s1)CCCC2 | 30 | 0.4* | x | 7 | 3 | 12 | 78 | 0 | 100 | 0
Cc1sc2ncnc(OCC(=O)NC3CCS(=O)(=O)C3)c2c1C (centres undefined) | -10 | 0 | 6 | 1 | x | 2 | x | x | x | x
O=C(Nc1ccc(N2CCOCC2)cc1N1CCOCC1)c1cccc([N+](=O)[O-])c1 | 12 | 0 | 13 | 32 | 1 | -5 | x | x | x | x
N#Cc1ccc(OCC(=O)Nc2cccc(S(=O)(=O)NC3=NCCCCC3)c2)cc1 | 5 | 0 | x | 7 | 3 | 6 | x | x | x | x
CCC(C)c1ccc(C(C)NC(=S)NC2CCCCC2)cc1 (centres undefined) | 31 | 1.5* | 17 | -3 | 5 | 4 | 99 | 0 | 95 | 0
